Screening results as filed in PubChem BioAssay.
A selection: hits, their analogues and other compounds. The true share with any hit is near 19%.
TDP1 cell noCPT = qHTS for Inhibitors of human tyrosyl-DNA phosphodiesterase 1 (TDP1): qHTS in cells in absence of CPT. actives 15% (n = 420,000). DT40 Tdp1-/- hTDP1 cells, no CPT, ATP luminescence, 48 h. Potency, µM (highest dose often 46.2 µM), hits mostly inhibitors; also: nearly all actives have a fitted effect of over 55% in size
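Seeded 400 DT40-hTDP1 cells/well (vehicle DMSO, no 20 nM CPT); pinned compounds; ≥48 hr at 37 °C; CellTiter-Glo luminescence as viability measure.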
HT1080 IDH1KD tx = kills HT-1080 cells with IDH1 knockdown; HT-1080 IDH1 knockdown viability, ATP luminescence, 48 h; Potency, µM (doses to about 46.1 µM), actives largely listed as cytotoxic; actives 2% (n = 360,000); AID 686971
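Luminescent ATP read-out (CellTiter-Glo, 10 min at room temperature) after 48 h compound exposure at 37 °C gave viability of IDH1-knockdown HT-1080 cells. Activity was normalised to DMSO and cell-free wells, then fitted as concentration-response curves.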
TDP1 cell CPT = growth inhibition of DT40 Tdp1-/-;hTDP1 cells with camptothecin (screen for TDP1 inhibitors). actives 12% (n = 420,000). chicken DT40 Tdp1-/-;hTDP1 cells + 20 nM CPT, ATP luminescence, 48 h. AID 686979. Potency, µM (top dose mostly 46.2 µM), hits mostly inhibitors; also: nearly all actives have a fitted effect of over 55% in size
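Chicken DT40 Tdp1-/- cells stably complemented with human TDP1 were seeded at 400 cells/well in medium containing 20 nM camptothecin, exposed to pin-transferred compounds, and grown at 37 °C for at least 48 hr. Viability was read as ATP luminescence.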
IL-1B inflam inh = blocks inflammasome-driven IL-1 beta release; activity change, % at 57.5 µM; actives 4.7% (n = 360,000); THP-1 LPS/ATP IL-1B secretion, AlphaLISA, 16 h; hits give low values; AID 743279; in the data active = activity change below about -50%; inconclusive = mostly about -30% to -49%
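THP-1 cells pretreated 1 hr with compounds (up to 57.5 uM final), then stimulated with LPS (250 ng/mL final) plus ATP (1.25 mM final); secreted IL-1B measured by AlphaLISA after 16 hr, decreased signal indicating inhibition.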
HT1080-NT tox = kills 2HG-producing HT-1080-NT fibrosarcoma cells; HT-1080-NT fibrosarcoma viability, CellTiter-Glo ATP luminescence, 48 h; Potency, µM (titrated, usually from 46.1 µM), usual class: cytotoxic; actives 1.6% (n = 360,000);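 also: NT is the 2HG producing partner of a matched IDH1 knockdown line; nearly all actives have a fitted effect of over 55% in size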
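Viability of the 2HG-overproducing fibrosarcoma line after 48 hours of compound exposure at 37 degrees C was determined by luminescence with CellTiter-Glo, and concentration-effect curves were then fitted and categorized.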
Of the large screens only hits and unclear results are named; the others gave an inactive call. Unless noted, calls follow the shape of the dose curve; as a rule, active = well fitted curve in the direction sought with a large enough effect; inconclusive = small, poorly fitted or top-dose-only effect, or another doubt; inactive = no such curve, though single readings can be large; an effect the other way counts as inactive or inconclusive.

O=[N+]([O-])c1cc(Br)cc(/C=N/n2cnnc2)c1O	TDP1 cell noCPT inconclusive
Cc1c(Cc2ccc3c(c2)OCO3)sc(NC(=O)C(C)(C)C)c1C#N	TDP1 cell noCPT 8.2µM, TDP1 cell CPT 18µM
CCOC(=O)c1cc(-c2ccc(F)cc2)n(CCC(=O)NC2CCN(Cc3ccccc3)CC2)c1C	TDP1 cell noCPT 15µM, HT1080 IDH1KD tx inconclusive, TDP1 cell CPT 16µM, IL-1B inflam inh inconclusive, HT1080-NT tox inconclusive
COc1ccc(NC(=O)Cn2nc(C)c3c(C)n(-c4ccccc4)nc3c2=O)cc1OC	none (no result: HT1080 IDH1KD tx, IL-1B inflam inh, HT1080-NT tox)
C=CCS/C(N)=N\N=C\c1cc(Br)cc([N+](=O)[O-])c1O	TDP1 cell noCPT 7.3µM, TDP1 cell CPT inconclusive
Cc1oc(-c2ccc(Cl)cc2)cc1C(=O)N1CCC1(C)C(=O)O (centres undefined)	TDP1 cell noCPT inconclusive, TDP1 cell CPT 29µM
CC1=C(C)C(=O)C(N2CCOCC2)=CC1=O	TDP1 cell noCPT 15µM, TDP1 cell CPT 16µM
CCOC(=O)c1ccc(NC(=O)CSc2nnc(-c3ccncc3)n2-c2ccccc2)cc1	none (no result: HT1080 IDH1KD tx, IL-1B inflam inh, HT1080-NT tox)
COc1ccc(C2N(c3ccc(Cl)cc3)N=C(C(C)=O)N(C)N2C(C)=O)cc1 (centres undefined)	TDP1 cell noCPT inconclusive, HT1080 IDH1KD tx inconclusive, IL-1B inflam inh -58, HT1080-NT tox inconclusive
Cc1ccc(OCC(=O)c2cc(C)n(-c3ccccc3)c2C)c([N+](=O)[O-])n1	TDP1 cell noCPT 14.6µM, TDP1 cell CPT inconclusive
CCN(C[C@H]1N[C@@](Cc2ccccc2)(C(=O)OC)[C@H]2C(=O)N(Cc3ccccc3)C(=O)[C@@H]12)S(=O)(=O)c1ccccc1	TDP1 cell noCPT 23.1µM, TDP1 cell CPT inconclusive
CCN(CC)CCOC[C@H]1O[C@@H](O)[C@H](OCCN(CC)CC)[C@@H](O)[C@@H]1O	none (no result: HT1080 IDH1KD tx, IL-1B inflam inh, HT1080-NT tox)
COc1ccccc1NC(=O)CC(=O)Nc1ccccc1OC	none
Cc1cc(C(=O)NCCCN(C)C)c2ccccc2n1	none
NC(c1ccccc1)c1csc(NC(=O)Nc2ccccc2Oc2ccccc2)n1 (centres undefined)	TDP1 cell noCPT 14.6µM, HT1080 IDH1KD tx inconclusive, TDP1 cell CPT inconclusive, HT1080-NT tox inconclusive
CCOc1ccc(C(=O)Nc2ccc(-c3nc4ccccc4s3)c(C)c2)cc1OCC	none (no result: HT1080 IDH1KD tx, IL-1B inflam inh, HT1080-NT tox)
Cc1cc(=O)oc2cc(OCC(=O)OCC(=O)N(C)C3CCS(=O)(=O)C3)ccc12 (centres undefined)	none
COc1ccccc1N1CCN(C(=O)c2oc3ccccc3c2NC(=O)C(C)Oc2ccccc2)CC1 (centres undefined)	TDP1 cell noCPT 16µM, TDP1 cell CPT inconclusive (no result: HT1080 IDH1KD tx, IL-1B inflam inh, HT1080-NT tox)
CC(=O)Nc1cncc(-c2cccc(C(=O)NCCN(C)C)c2)n1	none
CCOC(=O)c1cnc(SC2CC(=O)N(c3ccc(OC)c(OC)c3)C2=O)nc1N (centres undefined)	TDP1 cell noCPT inconclusive, TDP1 cell CPT 20.6µM
CC1(c2ccccc2)NC(=O)N(CC(=O)NCCN2C(=O)S/C(=C\c3cccnc3)C2=O)C1=O (centres undefined)	none
COC(=O)[C@]1(C)N[C@H](c2ccc(-c3ccccc3)cc2)[C@@H]2C(=O)N(C)C(=O)[C@@H]21	TDP1 cell noCPT inconclusive, TDP1 cell CPT inconclusive
Cn1c(SCC(=O)Nc2ccccc2)nc2ccccc2c1=O	TDP1 cell noCPT inconclusive, TDP1 cell CPT 2.9µM, IL-1B inflam inh inconclusive
CCCCNC(=O)CSc1nc2ccccc2nc1Cc1ccccc1	none (no result: HT1080 IDH1KD tx, IL-1B inflam inh, HT1080-NT tox)
Cc1ccc(Cl)cc1N1CCN(C(=O)C2CCN(S(=O)(=O)c3cnc[nH]3)CC2)CC1	TDP1 cell noCPT inconclusive, TDP1 cell CPT inconclusive
CC(=O)c1ccccc1NC(=O)COC(=O)C1CCCN1S(=O)(=O)c1ccccc1F (centres undefined)	none
CN1CCN(C(=O)c2cccc3c(-c4ccc(F)c(F)c4)coc23)CC1	TDP1 cell noCPT inconclusive, TDP1 cell CPT inconclusive
CN(CCc1ccccc1)C1CCCN(S(=O)(=O)c2cccc(F)c2)C1 (centres undefined)	TDP1 cell noCPT inconclusive
COc1cc(CN2CCC3(CC2)CC3C(=O)Nc2ccc3sc(C)nc3c2)ccc1F (centres undefined)	none (no result: HT1080 IDH1KD tx, IL-1B inflam inh, HT1080-NT tox)
COc1ccccc1C1C(C(N)=O)=C(C)Nc2nc(-c3ccc(Cl)cc3)nn21 (centres undefined)	none
CC(=O)Nc1sc2c(c1C(N)=O)CCN(Cc1ccccc1)C2	none
